Only some compounds are listed: those with a hit (about 18% of all), similar ones and a draw of the others.
DT40 TDP1 CPT = DT40-hTDP1 cell growth loss with CPT. Potency, µM (series often up to 46.2 µM), most hits filed as inhibitors. chicken DT40 Tdp1-/-;hTDP1 cells + 20 nM CPT, ATP luminescence, 48 h. AID 686979. 420,000 tested, 12% active; further: nearly all actives have a fitted effect of over 55% in size
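Chicken DT40 Tdp1-/- cells complemented with human TDP1, 400 cells/well, exposed to compounds plus 20 nM camptothecin for at least 48 h at 37 C; viability read as ATP content by CellTiter-Glo luminescence.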
TDP1 block = inhibitors of human tyrosyl-DNA phosphodiesterase TDP1 | Q9NUW8 | recombinant TDP1, AlphaScreen DNA substrate cleavage | Potency, µM (series often up to 130 µM), actives largely listed as inhibitors | 350,000 tested, 0.28% active; further: nearly all actives have a fitted effect of over 40% in size
Target sequence (Q9NUW8 whole entry, looked up): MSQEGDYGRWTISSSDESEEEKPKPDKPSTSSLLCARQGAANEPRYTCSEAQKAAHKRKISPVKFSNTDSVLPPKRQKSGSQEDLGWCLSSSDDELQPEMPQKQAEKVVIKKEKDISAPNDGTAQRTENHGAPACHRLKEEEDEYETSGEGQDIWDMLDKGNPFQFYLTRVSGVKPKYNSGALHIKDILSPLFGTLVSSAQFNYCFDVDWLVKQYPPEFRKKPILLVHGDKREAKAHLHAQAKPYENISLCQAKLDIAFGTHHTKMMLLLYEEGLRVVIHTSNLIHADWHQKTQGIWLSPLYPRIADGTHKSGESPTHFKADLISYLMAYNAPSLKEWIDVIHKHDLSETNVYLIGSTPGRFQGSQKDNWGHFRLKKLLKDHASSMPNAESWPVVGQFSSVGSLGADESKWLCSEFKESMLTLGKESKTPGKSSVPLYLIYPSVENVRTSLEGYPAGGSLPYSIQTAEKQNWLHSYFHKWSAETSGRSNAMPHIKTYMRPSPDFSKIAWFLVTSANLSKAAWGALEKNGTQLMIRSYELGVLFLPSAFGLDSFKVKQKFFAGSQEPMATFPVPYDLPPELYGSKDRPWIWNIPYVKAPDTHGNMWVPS
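Tdp1 1 nM final; 15 min RT w/ cpd; substrate 15 nM, 5 min; beads 10 ug/ml, 10 min; AlphaScreen read. Neg ctrl: no enzyme.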
VDR inh = inhibitors of human vitamin D receptor; P11473; VDR-SRC2-3 peptide fluorescence polarization, 2 h; Potency, µM, most hits filed as inhibitors; 400,000 tested, 0.93% active; AID 504847
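Measured by FP: displacement of SRC2-3 coactivator peptide from VDR by library compounds, following a two-hour ambient incubation.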
DT40 TDP1 no CPT = qHTS for Inhibitors of human tyrosyl-DNA phosphodiesterase 1 (TDP1): qHTS in cells in absence of CPT; Potency, µM (highest dose often 46.2 µM), hits mostly inhibitors; DT40 Tdp1-/- hTDP1 cells, no CPT, ATP luminescence, 48 h; 420,000 tested, 15% active; AID 686978, 2013; further: nearly all actives have a fitted effect of over 55% in size
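Growth of hTDP1-complemented DT40 Tdp1-knockout cells is measured by ATP luminescence after at least 48 hr compound exposure at 37 °C, with DMSO substituting for the 20 nM CPT used in the parallel screen.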
KAT2A inh = blocks human GCN5L2 histone acetyltransferase; Q92830; GCN5L2 HAT assay, ThioGlo1 CoA-SH fluorescence; Potency, µM (doses to about 58.9 µM), most hits filed as inhibitors; 390,000 tested, 0.21% active; AID 504327
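Compounds, pin-transferred from DMSO stocks, meet 20nM GCN5L2 for 15 min before the reaction begins with H3(1-25) peptide (75uM) and acetyl-CoA (70uM). Thiol-reactive ThioGlo1 reports CoA release over 20 min at room temperature.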
PLK1 PBD block = PLK1 (human) polo-box domain binding inhibition | P53350 | Plk1 PBD binding of FITC phosphopeptide, fluorescence polarization | Potency, µM, usual class: inhibitors | 360,000 tested, 2.8% active | AID 720504; further: series mostly up to about 57 µM; nearly all actives have a fitted effect of over 65% in size
Of the large screens only hits and unclear results are named; the others gave an inactive call. The call rests on the fitted dose curve; in most records, active means well fitted curve in the direction sought with a large enough effect; inconclusive means small, poorly fitted or top-dose-only effect, or another doubt; inactive means no such curve, though single readings can be large; an effect the other way counts as inactive or inconclusive.

CC(C)NS(=O)(=O)c1ccc2nc(NC(=O)c3cncc(Br)c3)sc2c1	DT40 TDP1 CPT inconclusive, DT40 TDP1 no CPT inconclusive, KAT2A inh inconclusive (no result: PLK1 PBD block)
CCn1cc2nc(SCC(=O)Nc3ccc(OC)c(Cl)c3)n(Cc3ccc(OC)cc3)c(=O)c2n1	none (no result: PLK1 PBD block)
CC(C)N1CCC(N2CCN(CCCn3cccn3)CC2CCO)CC1 (stereo not given)	none
COc1cc(OC)c(NC(c2nnc(-c3ccccc3)o2)c2ccc(F)cc2Cl)cc1Cl (stereo not given)	DT40 TDP1 CPT inconclusive, DT40 TDP1 no CPT 18µM (no result: PLK1 PBD block)
COc1ccc(Oc2cccc(Cl)c2CNC(=O)CCCC(=O)O)cc1	none
COc1cc(N(C(C)=O)c2ccc(O)c(C(=O)O)c2)c2ncccc2c1	none (no result: TDP1 block, VDR inh, KAT2A inh)
c1ccc(Cc2nnc3sc(-c4cccs4)nn23)cc1	VDR inh inconclusive, PLK1 PBD block 15µM
CCC(=O)Nc1ccc(SC#N)cc1C	DT40 TDP1 CPT 6.5µM, DT40 TDP1 no CPT 5µM, PLK1 PBD block 13µM
COC(=O)C(=N/Nc1ccccc1C(=O)OC)/C(C)=N/O	none
CCc1ccc(CNC(=O)c2cnc3sc(N4CCCC4)nn3c2=O)cc1	none (no result: PLK1 PBD block)
CCc1cccc(NC(=O)c2cc3c(=O)n(Cc4ccc(OC)cc4)ccc3nc2C)c1	DT40 TDP1 CPT inconclusive, DT40 TDP1 no CPT 15µM (no result: PLK1 PBD block)
COc1ccc(S(=O)(=O)Nc2cc(C)on2)cc1	none (no result: TDP1 block)
O=C(Cc1ccc(Br)cc1)Nc1ccc(S(=O)(=O)NCC2CCCO2)cc1 (stereo not given)	DT40 TDP1 CPT 11.6µM, VDR inh inconclusive, DT40 TDP1 no CPT 18.4µM, PLK1 PBD block 23.8µM
Cc1ccc2occ(CN3CCOc4ccc(C(C)(O)COc5ccccc5)cc4C3)c(=O)c2c1 (stereo not given)	DT40 TDP1 no CPT inconclusive (no result: TDP1 block, VDR inh, KAT2A inh, PLK1 PBD block)
CCOc1ccc(CCNC(=O)c2cc(Nc3ccc(C)cc3C)nc3ccccc23)cc1OCC	DT40 TDP1 CPT 8.2µM, DT40 TDP1 no CPT 8.2µM (no result: PLK1 PBD block)
CC(O)CNCCNCc1c(OCc2ccccc2)ccc2ccccc12 (stereo not given)	DT40 TDP1 CPT 16µM, DT40 TDP1 no CPT 23µM
CC(C)=CCC/C(C)=C/CC/C(C)=C/CO	DT40 TDP1 CPT inconclusive, DT40 TDP1 no CPT inconclusive (no result: PLK1 PBD block)
Cc1cc(OC(C)C(=O)NCc2ccccn2)c2c(C)c(C)c(=O)oc2c1 (stereo not given)	none
C=C1CCN(c2ccc(C(=O)NCc3ccc(OC)cc3)cc2[N+](=O)[O-])CC1	DT40 TDP1 CPT 20.6µM, DT40 TDP1 no CPT inconclusive (no result: TDP1 block, KAT2A inh)
COCOCCn1cc(CN2CCS(=O)(=O)N(Cc3ccc(-c4ccncc4)cc3)C(C)C2=O)nn1 (stereo not given)	none (no result: TDP1 block, VDR inh, KAT2A inh)
COc1ccc(-c2noc(N(c3ccc(F)c(Cl)c3)c3nc(-c4ccc(OC)c(OC)c4)no3)n2)cc1OC	none (no result: PLK1 PBD block)
CCCCC(=O)NC(=S)NNS(=O)(=O)c1ccccc1	VDR inh inconclusive, PLK1 PBD block 12µM
Cc1ccccc1C(=O)Nc1ccc(S(=O)(=O)NCC2CCCO2)cc1 (stereo not given)	DT40 TDP1 CPT 10.3µM, DT40 TDP1 no CPT 13µM (no result: TDP1 block, VDR inh, KAT2A inh)
O=C(/C=C/Sc1ccccc1)c1ccccc1	DT40 TDP1 CPT 5.8µM, DT40 TDP1 no CPT 5.2µM, PLK1 PBD block 13µM
CCOC(=O)C1CCN(Cc2c(O)ccc3ccccc23)CC1	PLK1 PBD block inconclusive
O=C(c1cc2ncc(Br)cn2n1)N1CCN(C(=O)c2ccco2)CC1	TDP1 block 22µM
CCc1ccccc1OCC(=O)Nc1cccc(S(=O)(=O)NC2=NCCCCC2)c1	DT40 TDP1 CPT 18µM, DT40 TDP1 no CPT inconclusive
CCOc1ccc(NC(=S)NCCCc2ccccc2)cc1	DT40 TDP1 CPT inconclusive, DT40 TDP1 no CPT inconclusive
COc1cc(/C=N/N=C2/SCC(=O)N2c2ccc(O)cc2)ccc1O	DT40 TDP1 CPT 9.2µM, VDR inh 17.8µM, DT40 TDP1 no CPT 20.6µM, PLK1 PBD block 2.99µM

Screens from PubChem.
